The whole screen tested about 5,500 compounds, of which about 2,000 (36%) were called active. Not shown: some 18% with an inconclusive outcome. Cut-off read from the data, not from the text of the source: active = normalized growth mostly below about 0.91 (no sharp cut-off); inconclusive = no clear call, values can overlap the other calls; inactive = mostly above about 0.92. Some of the results follow.
Assay: chemical genetic growth profiling, strain panel (AID 1159580);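 note: tested at 20 µM; growth read once vehicle control cultures reached saturation at 30 °C; 1 = growth at the plate median or of vehicle wells; lower values mean less growth of the strain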
Details: S. cerevisiae deletion strains, growth OD

Measured: normalized growth

CC[C@]1(O)CC2CN(CCc3c([nH]c4ccccc34)[C@@](C(=O)OC)(c3cc4c(cc3OC)N(C)[C@H]3[C@@](O)(C(=O)OC)[C@H](OC(C)=O)[C@]5(CC)C=CCN6CC[C@]43[C@@H]65)C2)C1 (stereo not given in full)
inactive: locus YAL021C, strain ccr4, hits give low values 1 | locus YAL026C, strain drs2, hits give low values 0.948 | locus YAL030W, strain snc1, hits give low values 0.985 | locus YBL061C, strain skt5, hits give low values 0.975 | locus YBR009C, strain hhf1, hits give low values 0.941 | locus YBR023C, strain chs3, hits give low values 0.984 | locus YBR171W, strain sec66, hits give low values 0.959 | locus YBR231C, strain swc5, hits give low values 0.982 | locus YBR279W, strain paf1, hits give low values 0.98 | locus YCL011C, strain gbp2, hits give low values 0.983 | locus YCL016C, strain dcc1, hits give low values 1.01 | locus YCL061C, strain MRC1, hits give low values 1.02 | locus YCL069W, strain vba3, hits give low values 0.969 | locus YCR088W, strain abp1, hits give low values 0.974 | locus YDL005C, strain med2, hits give low values 0.972 | locus YDL040C, strain nat1, hits give low values 0.969 | locus YDR001C, strain nth1, hits give low values 0.973 | locus YDR069C, strain doa4, hits give low values 1 | locus YDR137W, strain rgp1, hits give low values 0.979 | locus YDR159W, strain sac3, hits give low values 0.928 | locus YDR195W, strain ref2 0.951 | locus YDR297W, strain sur2, hits give low values 0.975 | locus YDR334W, strain swr1, hits give low values 0.955 | locus YDR335W, strain msn5, hits give low values 0.981 | locus YDR392W, strain spt3, hits give low values 0.859 | locus YEL003W, strain gim4, hits give low values 0.954 | locus YEL037C, strain rad23, hits give low values 0.963 | locus YEL061C, strain CIN8 (second series), hits give low values 0.962 | locus YER015W, strain faa2, hits give low values 0.961 | locus YER016W, strain bim1, hits give low values 0.989 | locus YER111C, strain swi4, hits give low values 0.972 | locus YER155C, strain BEM2 (second series), hits give low values 0.907 | locus YFR010W, strain ubp6, hits give low values 0.948 | locus YGL167C, strain pmr1, hits give low values 0.972 | locus YGL173C, strain kem1, hits give low values 0.976 | locus YGL227W, strain vid30, hits give low values 0.947 | locus YGL240W, strain doc1, hits give low values 0.954 | locus YGL253W, strain hxk2, hits give low values 1.01 | locus YHR013C, strain ard1, hits give low values 0.949 | locus YHR027C, strain rpn1, hits give low values 0.957 | locus YHR030C, strain SLT2, hits give low values 0.991 | locus YHR079C, strain IRE1, hits give low values 0.975 | locus YHR142W, strain chs7, hits give low values 1.02 | locus YJL092W, strain hpr5, hits give low values 0.973 | locus YJL095W, strain BCK1 (second series), hits give low values 0.978 | locus YJL095W, strain BCK1, hits give low values 0.992 | locus YJL115W, strain asf1, hits give low values 0.956 | locus YJL129C, strain trk1, hits give low values 0.986 | locus YJL154C, strain vps35, hits give low values 0.965 | locus YJL164C, strain tpk1, hits give low values 0.956 | locus YJL166W, strain qcr8, hits give low values 0.998 | locus YJL187C, strain SWE1, hits give low values 0.974 | locus YJR066W, strain TOR1, hits give low values 0.965 | locus YKL160W, strain elf1, hits give low values 1.05 | locus YKR026C, strain gcn3, hits give low values 0.975 | locus YKR091W, strain srl3, hits give low values 0.98 | locus YLL001W, strain dnm1, hits give low values 1.05 | locus YLL026W, hits give low values 0.979 | locus YLL041C, strain sdh2, hits give low values 0.964 | locus YLR027C, strain aat2, hits give low values 0.987 | locus YLR113W, strain HOG1, hits give low values 0.955 | locus YLR221C, strain rsa3, hits give low values 1.04 | locus YLR258W, strain gsy2, hits give low values 0.979 | locus YLR262C, strain YPT6 (second series), hits give low values 0.968 | locus YLR320W, strain mms22, hits give low values 1.04 | locus YLR342W, strain FKS1, hits give low values 0.977 | locus YLR357W, strain rsc2, hits give low values 0.974 | locus YLR370C, strain arc18, hits give low values 0.989 | locus YLR384C, strain iki3, hits give low values 0.967 | locus YML120C, strain ndi1, hits give low values 1.01 | locus YMR058W, strain fet3, hits give low values 0.977 | locus YMR125W, strain sto1, hits give low values 1.02 | locus YMR129W, hits give low values 0.967 | locus YMR205C, strain PFK2, hits give low values 1.01 | locus YMR231W, strain pep5, hits give low values 0.966 | locus YNL071W, strain lat1, hits give low values 0.963 | locus YNL183C, strain NPR1, hits give low values 0.928 | locus YNL209W, strain ssb2, hits give low values 0.973 | locus YNL248C, strain rpa49, hits give low values 1.04 | locus YNL322C, strain KRE1 (second series), hits give low values 0.977 | locus YNR049C, strain mso1, hits give low values 0.969 | locus YOR001W, strain rrp6, hits give low values 0.923 | locus YOR070C, strain gyp1, hits give low values 1 | locus YOR080W, strain dia2, hits give low values 0.96 | locus YOR083W, strain WHI5, hits give low values 1.04 | locus YOR106W, strain vam3, hits give low values 1.03 | locus YOR231W, strain MKK1, hits give low values 0.952 | locus YOR265W, strain rbl2, hits give low values 0.987 | locus YOR270C, strain vph1, hits give low values 1.06 | locus YOR290C, strain snf2, hits give low values 1.01 | locus YPL051W, strain arl3, hits give low values 1.01 | locus YPL078C, strain atp4, hits give low values 1.04 | locus YPL106C, strain sse1, hits give low values 0.931 | locus YPL240C, strain hsp82, hits give low values 0.963 | locus YPL256C, strain CLN2, hits give low values 0.942
